Experimental data published in PMC5540273 (PLoS ONE, 2017).

Columns and labels:
Details in all cases: concentration: 1 μM, replicates: in singlicate; n = 1
[1] = test system: IRAK4
[2] = test system: ITK
[3] = test system: JAK1(JH1domain-catalytic)
[4] = test system: JAK1(JH2domain-pseudokinase)
[5] = test system: JAK2(JH1domain-catalytic)
[6] = test system: JAK3(JH1domain-catalytic)
[7] = test system: T1, JNK1
T1 construct: gene MAPK8

[8] = test system: T2, JNK2
T2 construct: gene MAPK9

[9] = test system: T3, JNK3
T3 construct: gene MAPK10

[10] = test system: KIT-autoinhibited
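Also: KINOMEscan kinase panel screen.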

| Structure (SMILES) | %Inh [1] [%] | %Inh [2] [%] | %Inh [3] [%] | %Inh [4] [%] | %Inh [5] [%] | %Inh [6] [%] | %Inh [7] [%] | %Inh [8] [%] | %Inh [9] [%] | %Inh [10] [%] |
| --- | --- | --- | --- | --- | --- | --- | --- | --- | --- | --- |
| Cl.c1ccc(-c2n[nH]cc2-c2ccnc(-c3ccc(CN4CCOCC4)cc3)c2)nc1 [GW776245] | 0 | 0 | 0 | 2 | 0 | 0 | 31 | 17 | 20 | 0 |
| Cc1ccc(NC(=O)Nc2cccc(Cl)c2)cc1-c1ccc(C(=O)Nc2ccncc2)cc1 [GSK1398468] | 13 | 16 | 16 | 6 | 1 | 0 | 15 | 14 | 0 | 0 |
| C[C@@H]1CCCCN1c1cc(-c2ccc3c(N)n[nH]c3c2)nc(N)n1 [GSK2258759] | 0 | 0 | 8 | 0 | 0 | 0 | 0 | 10 | 0 | 0 |
| Cc1c(O)cccc1Nc1ccnc2ccc(C(F)(F)F)cc12.Cl [GW466413] | 0 | 0 | 0 | 0 | 6 | 0 | 21 | 4 | 0 | 0 |
| CCCc1ccc(S(=O)(=O)NC2CCN(c3ccnc(Nc4ccc(F)cc4)n3)C2)cc1 (centres unmarked) [GSK1379715] | 16 | 6 | 18 | 0 | 52 | 0 | 24 | 21 | 9 | 0 |
| Fc1cc(Cl)ccc1Nc1ccnc2cc(-c3ccc(CN4CCCCC4)o3)ccc12 [GW560116] | 0 | 2 | 11 | 0 | 24 | 0 | 0 | 1 | 0 | 0 |
| COc1ccccc1CNC(=O)c1cc(C(=O)c2ccccc2C)c[nH]1 [GSK364507] | 23 | 16 | 19 | 0 | 0 | 0 | 45 | 9 | 16 | 0 |
| Cc1ccc(NC(=O)Nc2cc(C(C)(C)C)nn2-c2ccccc2)cc1 [GSK1014915] | 23 | 12 | 0 | 0 | 13 | 0 | 45 | 39 | 10 | 0 |
| Cl.O=C(Nc1cccc(-c2nn3ncccc3c2-c2ccnc(Nc3cccnc3)n2)c1)c1c(F)cccc1F [GSK312879] | 28 | 15 | 15 | 0 | 23 | 0 | 14 | 18 | 19 | 0 |
| COc1ccc(CNC(=O)NC2CCN(c3ccnc(Nc4cc(OC)c(OC)c(OC)c4)n3)C2)cc1 (centres unmarked) [GSK1379748] | 0 | 7 | 0 | 0 | 87 | 0 | 0 | 0 | 0 | 0 |
| COc1cc2ncn(-c3cc(OCC4CCCO4)c(C(N)=O)s3)c2cc1OC (centres unmarked) [GSK204607] | 0 | 5 | 0 | 0 | 1 | 0 | 0 | 17 | 7 | 0 |
| Cn1ccc2ncnc(Oc3ccc(Nc4nc5ccccc5[nH]4)cc3)c21 | 0 | 3 | 8 | 0 | 0 | 0 | 0 | 0 | 0 | 0 |
| O=S(=O)(c1ccc(-c2ccnc3[nH]ccc23)cc1)N1CCCC1 [GSK846226] | 2 | 10 | 16 | 3 | 86 | 0 | 26 | 24 | 17 | 0 |
| O=c1cc(N2CCOCC2)nc2n(Cc3cccc(Cl)c3Cl)ccn12 [GSK2286295] | 0 | 4 | 17 | 0 | 0 | 0 | 1 | 30 | 15 | 0 |
| O=C(Nc1ccc2c(c1)OCO2)NC1CCN(c2ccnc(Nc3ccc(F)cc3)n2)C1 (centres unmarked) [GSK1379724] | 21 | 8 | 18 | 0 | 13 | 0 | 33 | 23 | 24 | 0 |
| Cc1c(Cn2ccn3c(=O)cc(N4CCOCC4)nc23)cccc1C(F)(F)F [GSK2289044] | 0 | 5 | 83 | 0 | 0 | 0 | 3 | 6 | 3 | 0 |
| CC1=C(C(=O)Nc2cc3cn[nH]c3cc2F)C(c2ccc(C(F)(F)F)cc2)CC(=O)N1 (centres unmarked) [GSK429286] | 17 | 13 | 40 | 0 | 62 | 29 | 21 | 25 | 15 | 0 |
| CN(C)CCN(C)C(=O)c1cc(-c2ccncc2)c(-c2ccc(Cl)c(O)c2)o1.Cl.Cl [SB-710397] | 43 | 13 | 18 | 0 | 49 | 0 | 27 | 29 | 35 | 0 |

| Structure (SMILES) | %Inh [1] [%] | %Inh [2] [%] | %Inh [3] [%] | %Inh [4] [%] | %Inh [5] [%] | %Inh [6] [%] | %Inh [7] [%] | %Inh [8] [%] | %Inh [9] [%] | %Inh [10] [%] |
| --- | --- | --- | --- | --- | --- | --- | --- | --- | --- | --- |
| O=C(Nc1n[nH]c2nc(-c3nccs3)c(Br)cc12)C1CC1 [SB-742251] | 43 | 13 | 1 | 21 | 36 | 0 | 41 | 16 | 16 | 0 |
| Clc1cc(Cl)cc(Nc2ccnc(Nc3cc(Cl)cc(Cl)c3)n2)c1 [GSK175726] | 0 | 4 | 12 | 0 | 22 | 0 | 2 | 0 | 0 | 3 |
| Cc1nnc(-c2ccc3occ(-c4ccc(S(C)=O)cc4)c3c2)[nH]1 (centres unmarked) | 0 | 13 | 3 | 90.4 | 11 | 22 | 3 | 26 | 45 | 11 |
| Cc1cccc(-c2nc(-c3ccc(S(C)(=O)=O)cc3)sc2-c2ccnc(NCCc3ccccc3)c2)c1 | 9 | 0 | 2 | 4 | 8 | 0 | 0 | 0 | 0 | 0 |
| CS(=O)(=O)c1ccc(-c2nc3n(c2-c2ccncc2)CCC3)cc1 [SKF-105942] | 23 | 7 | 6 | 0 | 0 | 0 | 41 | 16 | 0 | 7 |
| Nc1nc(-c2nccs2)c(-c2ccnc3ccccc23)s1 [GW693542] | 16 | 6 | 17 | 0 | 10 | 0 | 20 | 22 | 1 | 0 |
| COC(=O)c1c(-c2ccccc2)c2cc(C(=O)O)ccc2c(=O)n1Cc1ccccc1 | 22 | 5 | 2 | 0 | 0 | 0 | 0 | 0 | 0 | 0 |
| Cn1ccc2ncnc(Oc3cccc(C(=O)Nc4ccccc4)c3)c21 | 8 | 0 | 7 | 27 | 12 | 0 | 16 | 0 | 0 | 0 |
| Cc1csc(-c2nc(Nc3ccncc3)c3ccccc3n2)n1 [GW869640] | 0 | 11 | 0 | 74 | 53 | 9 | 54 | 16 | 15 | 24 |
| Cc1ccccc1-n1cnc2c(N)ncnc21 [SKF-97510] | 0 | 1 | 5 | 0 | 0 | 0 | 0 | 0 | 0 | 0 |
| O=C(O)COc1ncnc2cc(-c3ccc4[nH]ncc4c3)sc12 | 0 | 0 | 0 | 44 | 16 | 46 | 30 | 21 | 15 | 30 |
| CC(=O)Nc1nc2cnc(Nc3cc(NC(=O)c4cccc(CCC#N)c4)ccc3C)nc2s1 | 15 | 3 | 3 | 9 | 22 | 0 | 0 | 0 | 0 | 11 |
| O=C(Nc1n[nH]c2cc(-c3cccc(F)c3F)ccc12)C1CC1 [SB-733894] | 0 | 0 | 0 | 67 | 27 | 18 | 32 | 0 | 1 | 6 |
| COc1ccc(Nc2nccc(NCCNC(=O)Nc3ccccc3F)n2)cc1 [GSK1379901] | 20 | 9 | 15 | 0 | 25 | 0 | 56 | 15 | 11 | 0 |
| CCn1c(-c2ccccn2)nc2cnccc21 [SB-736398] | 37 | 0 | 0 | 0 | 17 | 0 | 24 | 19 | 8 | 0 |
| O=C(Nc1n[nH]c2nc(-c3nccs3)c(Br)cc12)C1CCCC1 [SB-742609] | 39 | 24 | 16 | 0 | 23 | 0 | 38 | 27 | 17 | 16 |
| Cn1ccc2ncnc(Oc3ccc(NC(=O)Nc4ccccc4)cc3)c21 | 17 | 0 | 0 | 39 | 2 | 21 | 22 | 0 | 0 | 57 |
